# According to PubChem BioAssay (NCATS):
# Unmarked numbers belong to inactive results. Results filed as inconclusive are left out. Where a call stands in place of a potency, no number is given. The source made the active and inactive calls. Unless noted, the call rests on the fitted dose curve; in most records, active means well fitted curve in the direction sought with a large enough effect; inconclusive means small, poorly fitted or top-dose-only effect, or another doubt; inactive means no such curve, though single readings can be large; an effect the other way counts as inactive or inconclusive.
# What was measured:
# [1] = biological target: Glutaminase kidney isoform, mitochondrial (Homo sapiens) (UniProt O94925); experiment: qHTS for Inhibitors of Glutaminase (GLS): LOPAC Validation (AID 624146); further: nearly all actives have a fitted effect of over 60% in size; further: potency means the concentration at half of the fitted maximal effect
# Chain of Glutaminase kidney isoform, mitochondrial (Homo sapiens) (O94925 whole entry, looked up, canonical isoform): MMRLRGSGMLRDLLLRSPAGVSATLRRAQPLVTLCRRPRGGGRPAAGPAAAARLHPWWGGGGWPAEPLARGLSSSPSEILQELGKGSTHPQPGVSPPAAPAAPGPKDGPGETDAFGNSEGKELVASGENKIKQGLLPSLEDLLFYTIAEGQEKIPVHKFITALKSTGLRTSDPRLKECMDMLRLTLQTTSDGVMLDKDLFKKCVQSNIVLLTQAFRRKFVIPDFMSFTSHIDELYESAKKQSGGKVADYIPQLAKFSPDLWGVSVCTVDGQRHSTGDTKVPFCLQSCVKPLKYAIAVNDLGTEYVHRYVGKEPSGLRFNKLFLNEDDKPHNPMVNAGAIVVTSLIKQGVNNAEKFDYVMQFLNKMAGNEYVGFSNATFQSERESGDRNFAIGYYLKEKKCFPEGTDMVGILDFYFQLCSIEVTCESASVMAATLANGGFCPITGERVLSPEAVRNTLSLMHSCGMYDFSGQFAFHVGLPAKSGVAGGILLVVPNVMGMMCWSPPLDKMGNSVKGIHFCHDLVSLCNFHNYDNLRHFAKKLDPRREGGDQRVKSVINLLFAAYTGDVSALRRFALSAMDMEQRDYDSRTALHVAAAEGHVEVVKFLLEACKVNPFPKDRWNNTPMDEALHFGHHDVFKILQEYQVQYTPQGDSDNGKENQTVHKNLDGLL
# Procedure, shortened: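 hKGA; 45 mM KH2PO4 pH 8.2 + 0.02% Tween-20; cpd via pin tool; 1 mM Gln soln; GluOx/HRP/Amplex Red; RT 30 min; fluor. t0 & final.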
# [2] = qHTS of Trypanosoma Brucei Inhibitors: LOPAC Validation (AID 624147)
# Procedure, shortened: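 Glycolytic pyruvate kinase of T. brucei was incubated with substrate, test compound and 130 uM ADP for 45 minutes at room temperature. Luminescent Kinase-Glo Plus signal was measured after 10 minutes.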
# [3] = biological target: Glucagon-like peptide 1 receptor (Homo sapiens) (UniProt P43220); experiment: qHTS of GLP-1 Receptor Agonists: LOPAC Validation (AID 624148);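 further: higher luminescence signal means agonism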
# Chain of Glucagon-like peptide 1 receptor (Homo sapiens) (P43220 whole entry, looked up): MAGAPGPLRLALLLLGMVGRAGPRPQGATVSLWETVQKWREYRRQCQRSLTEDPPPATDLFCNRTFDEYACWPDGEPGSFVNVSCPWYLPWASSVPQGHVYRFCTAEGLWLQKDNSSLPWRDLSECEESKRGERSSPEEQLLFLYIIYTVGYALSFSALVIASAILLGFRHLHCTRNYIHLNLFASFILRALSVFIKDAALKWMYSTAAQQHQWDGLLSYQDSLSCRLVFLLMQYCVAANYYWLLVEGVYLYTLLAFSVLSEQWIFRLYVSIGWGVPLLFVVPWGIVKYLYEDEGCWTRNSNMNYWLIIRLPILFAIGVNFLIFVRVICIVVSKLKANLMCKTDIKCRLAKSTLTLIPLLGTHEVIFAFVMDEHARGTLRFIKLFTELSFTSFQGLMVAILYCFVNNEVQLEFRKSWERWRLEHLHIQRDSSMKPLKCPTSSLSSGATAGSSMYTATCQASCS
# Procedure, shortened: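 HEK293 cells stably co-expressing GLP-1R and a cAMP-responsive luciferase reporter, plated 12 hours before compound, then incubated 4-6 hr at 37 deg C. Luminescence read 12 min after detection reagent.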
# [4] = qHTS of Nrf2 Activators: LOPAC Validation (AID 624149)
# Procedure, shortened: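 ARE reporter activation measured in AREc32 firefly luciferase cells after 24 hr compound exposure; Steady-Glo luminescence.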
# [5] = HTS Assay for Allosteric Antagonists of the Human D2 Dopamine Receptor: Hit Validation in HTRF (AID 624455); further: potency means the concentration at half of the fitted maximal effect;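 further: stable D1 dopamine receptor cell line scored for blocking the D1 response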
# Procedure, shortened: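 Signal from an HTRF read-out in D1-expressing stable cells gave hit activity as inhibition of the D1 response.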
# [6] = biological target: Arylsulfatase A (Homo sapiens) (UniProt P15289); experiment: qHTS screen for enhancers of Arylsulfatase A (ASA1): LOPAC Validation Assay (AID 720538); further: potency means the concentration at half of the fitted maximal effect
# Chain of Arylsulfatase A (Homo sapiens) (P15289 whole entry, looked up): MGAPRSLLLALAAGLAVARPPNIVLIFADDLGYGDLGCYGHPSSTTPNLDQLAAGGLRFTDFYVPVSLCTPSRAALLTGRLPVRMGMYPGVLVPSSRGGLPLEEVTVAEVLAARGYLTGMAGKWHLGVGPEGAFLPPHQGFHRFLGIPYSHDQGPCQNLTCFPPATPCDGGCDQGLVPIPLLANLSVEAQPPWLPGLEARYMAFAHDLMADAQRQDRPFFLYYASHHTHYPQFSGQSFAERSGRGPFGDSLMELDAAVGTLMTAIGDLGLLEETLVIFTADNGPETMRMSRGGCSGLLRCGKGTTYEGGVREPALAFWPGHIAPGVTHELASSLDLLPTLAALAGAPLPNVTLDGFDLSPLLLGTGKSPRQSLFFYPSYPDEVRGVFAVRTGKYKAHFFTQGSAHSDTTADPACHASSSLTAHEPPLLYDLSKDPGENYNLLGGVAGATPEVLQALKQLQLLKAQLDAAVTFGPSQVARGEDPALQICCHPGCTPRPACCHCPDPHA
# Procedure, shortened: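 Cell-based enhancement test: residual ASA activity in SV40-transformed I179S patient fibroblasts is measured by pNCS turnover (0.5mM final, 14h, room temperature) following 48h compound incubation; higher fluorescence indicates activation.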
# [7] = qHTS assay for small molecule agonists of the antioxidant response element (ARE) signaling pathway (AID 651741; active means well fitted activation curve with a large enough effect in the signal ratio; the % refers to the signal ratio; further: potency means the concentration at half of the fitted maximal effect)
# Procedure, shortened: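 HepG2 ARE-bla cells plated at 2,000 cells/well and incubated 5 h at 37 C/5% CO2 received 23 nL compound in DMSO. After 16 h at 37 C, LiveBLAzer B/G FRET substrate was applied for 2 h at room temperature and fluorescence read.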
# [8] = qHTS assay for small molecule activators of the p53 signaling pathway (AID 651743; active means well fitted activation curve with a large enough effect in the signal ratio, not every such curve was filed as active; the % refers to the signal ratio; further: series mostly up to about 92 µM); conditions: HCT-116 p53RE-bla, beta-lactamase FRET ratio, 16 h; activation: active compounds read high
# Procedure, shortened: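 HCT-116 p53RE-bla, 4,000 cells/well; 5 h settle; cpd/DMSO 16 h, 37 C; LiveBLAzer B/G 2 h RT; fluorescence intensity.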
# [9] = qHTS assay for small molecule activators of the nuclear factor-kappa B (NF-kB) signaling pathway (AID 651749; active means well fitted activation curve with a large enough effect in the signal ratio; the % refers to the signal ratio; further: series mostly up to about 77 µM); conditions: NF-kB-bla ME-180 cells, beta-lactamase FRET ratio, 16 h; active compounds read high
# Procedure, shortened: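 Incubation lasted 16 hr at 37C in 5% CO2 after 23 nL compound addition to ME-180 NF-kB-bla cells. Activation appears as beta-lactamase-mediated FRET loss.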
# [10] = qHTS assay for environmental chemicals that activate the Aryl hydrocarbon Receptor (AhR) signaling pathway (AID 651777); conditions: 1A2-DRE human hepatoma cells, luciferase, 24 h; activation: active compounds read high; further: nearly all actives have a fitted effect of over 15% in size
# Procedure, shortened: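 Concentration–response screening used 1,200 1A2-DRE cells per well, 24 hr compound exposure (37 C, 5% CO2), and One-Glo luminescence as the AhR-driven CYP1A2 reporter signal.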
# [11] = biological target: Peroxisome proliferator-activated receptor alpha (Homo sapiens) (UniProt Q07869); experiment: qHTS assay for small molecule agonists of the peroxisome proliferator-activated receptor alpha (PPARalpha) signaling pathway (AID 651778); conditions: PathHunter PPARalpha complementation, chemiluminescence, 6 h; active compounds read high
# Chain of Peroxisome proliferator-activated receptor alpha (Homo sapiens) (Q07869 whole entry, looked up, the tested form may be a part): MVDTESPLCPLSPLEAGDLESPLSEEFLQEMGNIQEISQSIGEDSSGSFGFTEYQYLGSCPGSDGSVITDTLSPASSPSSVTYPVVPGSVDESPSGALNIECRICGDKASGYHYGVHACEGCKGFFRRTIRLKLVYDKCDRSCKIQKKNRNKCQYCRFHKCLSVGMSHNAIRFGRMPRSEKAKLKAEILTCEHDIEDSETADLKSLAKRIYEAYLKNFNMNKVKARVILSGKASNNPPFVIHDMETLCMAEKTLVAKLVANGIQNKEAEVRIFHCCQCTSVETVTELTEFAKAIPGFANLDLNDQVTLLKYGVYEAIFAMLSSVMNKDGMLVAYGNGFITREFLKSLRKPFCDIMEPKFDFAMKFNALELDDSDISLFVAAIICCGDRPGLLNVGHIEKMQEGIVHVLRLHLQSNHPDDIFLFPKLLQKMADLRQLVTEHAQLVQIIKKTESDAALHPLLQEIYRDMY
# Procedure, shortened: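 Enzyme-fragment complementation assay in which ligand-bound PPARalpha translocates and forms an active enzyme that generates chemiluminescence. Cells were plated overnight, exposed to compound for 6 hr at 37 C, and then given detection reagent for 60 min at room temperature.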
# [12] = qHTS assay for small molecule disruptors of the mitochondrial membrane potential - 1 hr assay (AID 651754; calls by dose curve; further: nearly all actives have a fitted effect of over 35% in size)
# Procedure, shortened: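 Steps: seed HepG2 cells and let attach overnight; pin-transfer compound or vehicle; incubate 1 hr at 37C; add Mito-MPS dye for 30 min; read two-channel fluorescence for monomer and aggregate forms.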
# [13] = qHTS assay for small molecule disruptors of the mitochondrial membrane potential - 5 hr assay (AID 651755; calls by dose curve; further: nearly all actives have a fitted effect of over 40% in size)
# Procedure, shortened: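 HepG2 cells (2,000/well), attached overnight, exposed to compound 5 hr at 37C, then Mito-MPS dye 30 min. Fluorescence read for monomers (490/535 nm) and aggregates (540/590 nm).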
# [14] = biological target: Tumor necrosis factor (Homo sapiens) (UniProt P01375); experiment: qHTS assay to identify small molecules that stimulate Tumor Necrosis Factor-alpha (TNF-alpha) secretion (AID 651757; active means well fitted curve in the direction sought with a large enough effect in the signal ratio; the % refers to the signal ratio)
# Chain of Tumor necrosis factor (Homo sapiens) (P01375 whole entry, looked up): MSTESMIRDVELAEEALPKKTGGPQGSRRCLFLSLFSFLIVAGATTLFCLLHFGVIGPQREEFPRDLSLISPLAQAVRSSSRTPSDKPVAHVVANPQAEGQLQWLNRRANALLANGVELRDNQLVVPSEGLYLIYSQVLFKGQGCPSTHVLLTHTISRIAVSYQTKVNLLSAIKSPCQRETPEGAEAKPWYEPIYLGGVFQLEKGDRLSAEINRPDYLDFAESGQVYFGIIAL
# Procedure, shortened: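 Secreted TNF-alpha from compound-treated THP-1 cells (17 hrs, 37 C) was quantified with a homogeneous time-resolved fluorescence antibody assay.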
# [15] = qHTS assay to identify small molecules that stimulate interleukin-8 (IL-8) secretion (AID 651758; active means well fitted activation curve with a large enough effect in the signal ratio; the % refers to the signal ratio)
# Procedure, shortened: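 THP-1 cells (2000/well) exposed to compound 16 h at 37 C; secreted IL-8 then detected by HTRF with cryptate- and XL665-labelled anti-IL-8 antibody pair after 1-3 h at room temperature.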
# [16] = biological target: Nuclear receptor ROR-gamma (Homo sapiens) (UniProt P51449); experiment: qHTS assay for small molecule antagonists of the retinoid-related orphan receptor gamma (ROR-gamma) signaling pathway (AID 651802);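 further: CHO cells with doxycycline-induced ROR-gamma expression; luciferase reporter luminescence driven by ROR response element; series mostly up to about 92 µM; nearly all actives have a fitted effect of over 60% in size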
# Chain of Nuclear receptor ROR-gamma (Homo sapiens) (P51449 whole entry, looked up): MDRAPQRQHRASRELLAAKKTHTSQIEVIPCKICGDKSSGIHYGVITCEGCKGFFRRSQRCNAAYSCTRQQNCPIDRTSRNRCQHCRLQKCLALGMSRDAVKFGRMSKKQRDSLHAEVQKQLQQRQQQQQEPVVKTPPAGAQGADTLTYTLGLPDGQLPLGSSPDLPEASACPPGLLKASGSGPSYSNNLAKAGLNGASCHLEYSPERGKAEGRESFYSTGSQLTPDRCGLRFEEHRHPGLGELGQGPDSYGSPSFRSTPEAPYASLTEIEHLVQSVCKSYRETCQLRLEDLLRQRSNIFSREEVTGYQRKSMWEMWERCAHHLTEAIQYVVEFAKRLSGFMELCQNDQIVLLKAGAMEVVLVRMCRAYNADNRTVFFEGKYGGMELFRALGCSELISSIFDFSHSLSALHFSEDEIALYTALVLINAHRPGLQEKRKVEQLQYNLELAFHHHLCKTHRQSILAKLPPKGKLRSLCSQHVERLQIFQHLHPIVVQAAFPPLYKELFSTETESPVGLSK
# Procedure, shortened: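 Antagonism is scored as a fall in luminescence from a RORE-luciferase reporter in CHO cells expressing ROR under a TET-inducible promoter, measured 16hr after doxycycline induction in the presence of compound.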
compound,measurement,setting,value
Ic1ccccc1CNC1C2CCN(CC2)C1C(c1ccccc1)c1ccccc1 (centres undefined),Potency,[1],inactive
same,Potency,[2],inactive
same,outcome,[3],inactive
same,Potency,[4],inactive
same,Potency,[5],inactive
same,Potency,[6],inactive
CNc1ccc2oc(C[C@H]3O[C@@]4(CC[C@H]3C)O[C@H]([C@H](C)C(=O)c3ccc[nH]3)[C@H](C)C[C@H]4C)nc2c1C(=O)O,Potency,[1],3.55 µM (active)
same,Potency,[2],inactive
same,outcome,[3],inactive
same,Potency,[4],inactive
same,Potency,[5],inactive
same,Potency,[6],inactive
NC(CCCCCP(=O)(O)O)C(=O)O (centres undefined),Potency,[1],inactive
same,Potency,[2],inactive
same,outcome,[3],inactive
same,Potency,[4],inactive
same,Potency,[5],inactive
same,Potency,[6],inactive
C[N+]1(C)CCN(c2ccccc2)CC1,Potency,[1],inactive
same,Potency,[2],inactive
same,outcome,[3],inactive
same,Potency,[4],inactive
same,Potency,[5],inactive
same,Potency,[6],inactive
CCCC[N+]1(C)C2CC(OC(=O)[C@H](CO)c3ccccc3)CC1C1OC12 (some centres undefined),Potency,[1],inactive
same,Potency,[2],inactive
same,outcome,[3],inactive
same,Potency,[4],inactive
same,Potency,[5],inactive
same,Potency,[6],inactive
NNC(=O)c1ccc(O)cc1,Potency,[2],inactive
same,outcome,[3],inactive
same,Potency,[4],inactive
same,Potency,[5],inactive
same,Potency,[6],inactive
NC(N)=NOCC[C@H](N)C(=O)O,Potency,[2],inactive
same,outcome,[3],inactive
same,Potency,[4],inactive
same,Potency,[5],inactive
same,Potency,[6],inactive
O=C(O)c1cc[c]([Hg][Cl])cc1,Potency,[1],3.55 µM (active)
same,outcome,[3],inactive
same,Potency,[5],inactive
same,Potency,[7],30.6 µM (active)
same,activation,[8],10.2%
same,activation,[9],4.33%
same,activation,[10],-2.48%
same,max response,[11],-9.79%
same,Potency,[6],inactive
Oc1ccc2c3c1O[C@H]1c4[nH]c5ccccc5c4C[C@@]4(O)C(C2)N(CC2CC2)CCC314 (some centres undefined),Potency,[2],inactive
same,outcome,[3],inactive
same,Potency,[4],inactive
same,Potency,[5],inactive
CN(N=O)c1ccc(O)c(O)c1,Potency,[1],inactive
same,outcome,[3],inactive
same,Potency,[4],inactive
same,Potency,[6],3.01 µM (active)
C[N+]1(C)CCOC(O)(c2ccc(-c3ccc(C4(O)C[N+](C)(C)CCO4)cc3)cc2)C1 (centres undefined),Potency,[2],inactive
same,outcome,[3],inactive
same,Potency,[4],inactive
same,Potency,[5],inactive
same,Potency,[6],inactive
COc1ccc2c(c1OC)C(=O)OC2C1c2cc3c(cc2CCN1C)OCO3 (centres undefined),Potency,[7],inactive
same,activation,[8],-5.72%
same,Potency,[12],inactive
same,Potency,[13],inactive
same,outcome,[14],inactive
same,Potency,[15],inactive
same,activation,[10],0.0911%
same,max response,[11],-0.464%
same,Potency,[16],inactive
COC1=CC(=O)O[C@@H](/C=C/c2ccccc2)C1,Potency,[7],5.31 µM (active)
same,activation,[8],-5.52%
same,activation,[9],-0.734%
same,Potency,[12],inactive
same,Potency,[13],inactive
same,outcome,[14],inactive
same,activation,[10],1.75%
same,max response,[11],-0.906%
same,Potency,[16],inactive
NC(=O)CI,Potency,[1],inactive
same,outcome,[3],inactive
same,Potency,[4],inactive
same,Potency,[5],inactive
same,Potency,[6],inactive
C[C@@H]1[C@@H]2Cc3ccc(O)cc3[C@@]1(C)CCN2CC1CC1,Potency,[2],inactive
same,Potency,[6],inactive
N#C/C(=C/c1ccc(O)c(O)c1)C(N)=S,Potency,[2],inactive
same,outcome,[3],inactive
same,Potency,[4],inactive
same,Potency,[5],inactive
same,Potency,[6],inactive
Cc1c2ccncc2c(C)c2c1[nH]c1ccccc12,Potency,[2],inactive
same,outcome,[3],inactive
same,Potency,[4],inactive
same,Potency,[5],inactive
same,Potency,[6],inactive
CCCN1CCc2cccc3c2[C@H]1Cc1ccc(O)c(O)c1-3,Potency,[1],1.41 µM (active)
same,outcome,[3],inactive
same,Potency,[4],inactive
same,Potency,[6],inactive
NC(Cc1ccc(N(CCCl)CCCl)cc1)C(=O)O (centres undefined),Potency,[2],inactive
same,outcome,[3],inactive
same,Potency,[4],inactive
same,Potency,[5],inactive
same,Potency,[6],inactive
COc1ccc2[nH]cc(CCN)c2c1,Potency,[2],inactive
same,outcome,[3],inactive
same,Potency,[4],inactive
same,Potency,[6],inactive
C[C@H](N)CN1CCc2ccc(Br)cc21,Potency,[2],inactive
same,outcome,[3],inactive
same,Potency,[4],inactive
same,Potency,[5],inactive
same,Potency,[6],inactive
C[Se]C[C@H](N)C(=O)O,Potency,[1],inactive
same,outcome,[3],inactive
same,Potency,[4],inactive
same,Potency,[5],inactive
same,Potency,[6],inactive
C#CCN1CC(=O)N(COC(=O)C2C(C=C(C)C)C2(C)C)C1=O (centres undefined),activation,[8],-4.17%
same,activation,[9],1.36%
same,activation,[10],3.63%
same,max response,[11],0.547%
O=C1C[C@@H]2OCC=C3CN4CC[C@]56c7ccccc7N1[C@H]5[C@H]2[C@H]3C[C@H]46,Potency,[7],inactive
same,activation,[8],-1.99%
same,activation,[9],-1.87%
same,activation,[10],0.363%
same,max response,[11],-1.11%
CN(N=O)c1cc(O)ccc1O,Potency,[1],1.78 µM (active)
same,outcome,[3],inactive
same,Potency,[4],inactive
same,Potency,[5],inactive
same,Potency,[6],inactive
CC[C@H](C)[C@H]1O[C@]2(C=C[C@@H]1C)C[C@@H]1C[C@@H](C/C=C(\C)[C@@H](O[C@H]3C[C@H](OC)[C@@H](O[C@H]4C[C@H](OC)[C@@H](O)[C@H](C)O4)[C@H](C)O3)[C@@H](C)/C=C/C=C3\CO[C@@H]4[C@H](O)C(C)=C[C@@H](C(=O)O1)[C@]34O)O2,activation,[10],-12.2%
same,max response,[11],7.18%
CCCN(CCC)CCc1ccc(O)c(O)c1,Potency,[2],inactive
same,outcome,[3],inactive
same,Potency,[4],inactive
same,Potency,[5],0.092 µM (active)
CC(C)(C)c1cc(C=C(C#N)C#N)cc(C(C)(C)C)c1O,Potency,[1],12.6 µM (active)
same,outcome,[3],inactive
same,Potency,[4],inactive
same,Potency,[5],inactive
same,Potency,[6],inactive
O=S1(=O)N(CCN2CC=C(c3c[nH]c4cc(F)ccc34)CC2)c2cccc3c2N1CCC3,Potency,[2],inactive
same,outcome,[3],inactive
same,Potency,[4],inactive
same,Potency,[5],inactive
same,Potency,[6],inactive
CCCCCCCCCCCCCC(=O)O[C@@H]1[C@@H](C)[C@@]2(O)[C@@H](C=C(CO)C[C@@]3(O)C(=O)C(C)=C[C@@H]23)C2C(C)(C)[C@@]21OC(C)=O (some centres undefined),Potency,[2],inactive
same,outcome,[3],inactive
same,Potency,[4],inactive
same,Potency,[6],inactive
COc1ccc2[nH]c3c(c2c1)CCNC3,Potency,[2],inactive
same,outcome,[3],inactive
same,Potency,[4],inactive
same,Potency,[5],inactive
same,Potency,[6],inactive
CC(=O)c1c(O)c(C)c(O)c(Cc2c(O)c3c(c(C(=O)/C=C/c4ccccc4)c2O)OC(C)(C)C=C3)c1O,Potency,[2],inactive
same,outcome,[3],inactive
same,Potency,[4],inactive
same,Potency,[5],inactive
same,Potency,[6],inactive
